This test deals with LXRa homodimer (NR concentration 270 nM). Kind of test: PBM binding z-score (relative to random genomic background probes); higher = stronger binding; sequences stand for … in GC…GCGATTGACAGCGTAGAATGAAGG
In outline: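 Each nuclear receptor dimer, without ligand, was incubated for 1 h on custom Agilent 4×180K protein-binding microarrays. Binding was detected with antibodies against each partner (one per run), and scanned fluorescence was regression-normalized. The binding z-scores are referenced to random human genomic background probes.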
Consider TCTTGTAGATTAGCAGGTTAAGAAAGCTGGCCAA, for which the PBM binding z-score worked out at 0.135.
CGAACTAGGTCAGAACAGGACAGTGAAGGATGAT: the PBM binding z-score is -0.0376.
Next, CCTACTGGCCCAAAGGTCATTGATTCCAATGCTC: 4.37; CGAACCAGGGCATGAGTTGATAGCAAATGCCGAT: -0.295.
Under TTCCCAAGGTGAAAGGTCGTTGATGCACGCCTTG stands 0.848; under CCTGCTACGTCATGGTCAGCTAATCTACAGTATG, -0.512; under TCGAGTAGGTTACCAATGAGGCATTCAGCTTTCT, -0.666.
AGTCAAAGTTCATCTAGGTAACGTACGATATGCT: the PBM binding z-score stood at 5.65.
For TCTAGGTGGTCACGGAGGTCACACACGACGGGTA, the PBM binding z-score came out at 2.06.
Sequence ACTAGCAGGCCAAGGGTCACCCAAGATTAGTCCG yielded a PBM binding z-score of 0.036.
For the sequence GATACAGTGTCAGCTAGAGGCCAGAGTATGGAAA, the PBM binding z-score is -0.437.
In turn, CCTTCTGGGCCATCAGGTCATTGATATCAACGTT displayed a PBM binding z-score of 0.846.
Sequence TCTTGTAGATAAACAGGAGGTTAAGAAAGATCGA showed a PBM binding z-score of 0.276.
Under CCTACTGGGCCAAGGGTCATTGATTCCAATGCTC stands 0.211; under GCTTGGAGATCAAGGTTAAGAAAGACTAAGCTAA, -0.403; under ATCTCTAGGTAAGACTCAGTTCAGCGAAGAACGC, 0.471.
In turn, TCTAGTTTGTCACGGAGGTCACACACGACGGGTA came in with a PBM binding z-score of 2.3.
The sequence TCTGGTAGATCAAGCAGGTTAAGAAAGCCTGAGT had a PBM binding z-score of -0.642.
Regarding TTACCAAGGTGAGCTGAGGCCGTTGATCCAACTC, the PBM binding z-score was -0.916.
Regarding TCTTGTAGCTCAATAGAGGTTAAGAAAGTGCGCT, the PBM binding z-score amounted to 0.267.
Next, ATCTCTAGGGAACCAAGTTCAGTGAATGCCGAAC: 0.471; TCTATTAGTTGAAGGACAACCGACGAGTCCGTTT: 0.762.
Next, ACTAGCAGGCCAAGTTGGGGTCACTCAAACAAAG: 0.123; TTACCAATGTGAGCTGAGGTCGTTGATCCAACTC: -0.15.
Next, TCATATAGGTAATACAGGTGAAAATCGGCATCTA: 0.422; TCTGCTAGGTCTGTTGGTCAGCTAACGAGCTGCC: -1.21; TCTAGTTGGTCACGGAGGTCAAACACGACGGGTA: 4.58.
TCATTTAGGTAAAAGGTGAAAGTCGGTGTGGTAA showed a PBM binding z-score of 0.427.
With CGTCCAAGGTCAGAGAGGGCAGTGAATGCCGAGT, the PBM binding z-score was 0.447.
AATACAGGGTCACTAGGCCAGACTAGGTACGAAT showed a PBM binding z-score of 0.88.
ACTTACGGGCCAACGAGGTTATAGCACGCGTATA came in with a PBM binding z-score of -0.119.
Next, CACCCTAGGTCAGGGCCAGTATAGGAGGAACGTT: 0.74.
In the case of CGAACTAGGTCGTTGACAGGACAGTGAATAGTAA, the PBM binding z-score was -0.251.
Next, TCGAGTAGGTTACCAAAGGGGCATTCAGCTTTCT: -0.577.
As for TCTTGTAGACCAGCAGGTTAAGAAAGCTGGCCAA, the PBM binding z-score is -0.542.
For the sequence CCTATTAGTTGACCATAAGGGCAGCCGAAGCTCG, the PBM binding z-score stood at 0.036.
As for CATACATGGTCAGCTAGGCCAGAGTAGGGACGGC, the PBM binding z-score is -0.736.
In turn, TCTTGTAGATCAATAGAGTTTAAGAAAGTGCGCT yielded a PBM binding z-score of 0.0611.
Take AGAATGAGGTTATACGTAGATAAGGGAAGAAAGT: the PBM binding z-score is -0.00161.

For the origin of these results see the supplement of paper PMC6555819.
